Assay outcomes from PubChem.
Only a sample is shown.
aSyn UTR act: Activators via SNCA 5'UTR binding, MLPCN | alpha-synuclein 5'UTR reporter, activators screen | activity score, % (tested at 7.5 µM), hits read low | 7.1% of 300,000 active | AID 1814; in the data active = activity score below about -60%
Hits are given with their value; 0 = inactive.

SMILES	aSyn UTR act
O=c1c(Cl)c(N2CCN(c3ccc(F)cc3)CC2)cnn1-c1nc2ccccc2s1	-112
Cc1cc(N2CCN(C)CC2)nc2ccc(NC(=S)NCCC(C)C)cc12	-86
Cn1cccc1C(=O)NNC(=O)c1ccccc1Br	-96.5
CCSc1nsc(NC(=O)Nc2ccccc2F)n1	-183
CCCOc1ccc(OCCSc2nnc(N)s2)cc1	-89.1
N#C/C(=C/c1ccccc1[N+](=O)[O-])c1nc(C2CC2)cs1	-301
COc1ccc(C(=O)Nc2cc(Cl)cc(Cl)c2)c(OC)n1	-114
Cc1ccc2cc(NC(=O)Cc3ccccc3)ccc2n1	-127
COc1cccc(C(=O)Nc2ccccc2F)c1	-73
CCCOc1ccc(-c2cnc(N)s2)cc1	-157.9
Cc1ccc(S(=O)(=O)N2CCCCC2)cc1NC(=O)c1ccc2ccccc2n1	-122
CC(C)(C)c1ccc(C(=O)NCCN2CCOCC2)cc1	-190
Cc1ccccc1OCC(=O)Nc1ccc(N2CCN(C)CC2)c(Cl)c1	-140
CCOc1ccc(NC(=O)N2CCC(c3ccc(C)cc3)C2)cc1 (centres undefined)	-67
Cn1cc(Br)c(C(=O)Nc2sc3c(c2C(N)=O)CCCC3)n1	-114
Cc1csc(=NC(=O)c2ccccc2)n1C	-126.0
CC(=O)N1c2ccc(S(=O)(=O)N3CCC(C(=O)NCc4ccccc4Cl)CC3)cc2CC1C (centres undefined)	-182
O=C(O)CCCC(=O)Nc1ccc(OCc2nc3ccccc3s2)cc1	-67.4
COc1cccc(-c2noc(-c3ccoc3C)n2)c1	-212.5
Cn1c(=N)n(CC(=O)c2cccs2)c2ccccc21	-92.1
CCn1c(=N)n(CC(=O)c2ccc(Cl)c(Cl)c2)c2ccccc21	-186
O=C(Cn1cnc2ccccc2c1=O)Nc1ccc2c(c1)OCCO2	-110
COc1cc(-c2onc3ccc(Br)cc23)cc(OC)c1OC	0
COc1ccc(/C=C2\SC(=S)N(CCCC(=O)N3CCOCC3)C2=O)cc1	0
Cc1[nH]n(-c2ccccc2)c(=O)c1N=Nc1c(O)cc(S(=O)(=O)N(C)C)c2ccccc12	0
SMILES	aSyn UTR act
CC(C)(C)c1ccc(OCC(=O)N/N=C/c2cc(Br)ccc2OC(=O)c2ccco2)cc1	0
Cc1nn2c(N)c(-c3ccccc3)cnc2c1-c1ccccc1	-131
COc1ccc(C(O)(CC(C)C)C(CN2CCOCC2)c2ccccc2)cc1 (centres undefined)	0
CC(=O)NC(=S)Nc1ccc2oc(-c3cc(F)c(F)cc3Cl)nc2c1	-111
CCCCOC(=O)N/N=C/C=C/c1ccccc1	-87.5
COc1ccc(NC(=O)/C=C/C(=O)O)cc1Cl	-104.7
O=C(OCc1cccc(F)c1)c1ccc2c(c1)-c1ccccc1C2=O	-68
Cc1[nH]c2ccccc2c1N=Nc1ccccc1F	-122.1
COc1ccc(NC(=O)Nc2ccc(F)c(Cl)c2)cc1	-140
Cc1c(CCOC(=O)CC23CC4CC(CC(C)(C4)C2)C3)sc[n+]1CC(=O)c1ccccc1	-65.4
COc1ccc(/C=N/Nc2snc(SC)c2C#N)cc1OC	-146
COCCNC(=O)c1cc2oc3ccccc3c2n1C	-98.5
COC(=O)c1sccc1NC(=O)/C=C/c1ccc(Cl)cc1Cl	-206
O=C(COc1cccc2cccnc12)Nc1ccccc1	-174
COc1cc(C=O)ccc1OCC(=O)Nc1ccc2c(c1)OCO2	-90
CC(C)(C)C(=O)CSc1ncnc2c1cnn2-c1ccccc1	-162
CCn1nnc(NC(=O)c2ccc(-c3ccc(Cl)cc3)o2)n1	-64
Cc1sc(NC(=S)Nc2ccc(F)cc2)c(C(N)=O)c1C	-87
COC(=O)c1ccc(N=NNc2ccc(C(=O)OC)cc2)cc1	-86
CCCCNS(=O)(=O)c1ccc(NC(=O)c2cccs2)cc1	-65.9
C/C(=N\NC(=O)c1nn(C)c(C)c1Br)c1ccc(NC(=O)c2ccc(C)s2)cc1	-149
COCCCNC(=O)c1ccc(Cn2c(=O)c3ccccc3n(Cc3ccccc3C#N)c2=O)cc1	0
O=C(Nc1ccc(Cl)cc1Cl)c1cc2ccccc2o1	-110.2
Cc1cc(C(=O)COC(=O)c2ccc3c(c2)OCO3)c(C)n1CC1CCCO1 (centres undefined)	-68
c1ccc(-c2csc(-c3ccncc3)n2)cc1	-74
SMILES	aSyn UTR act
CCN=c1scc(-c2ccco2)n1/N=C/c1ccc(OC)c(O)c1	-228
COc1ccc(/C=C/C(=O)Oc2cccc(/C=N/NC(=O)Cc3ccc(Br)cc3)c2)cc1	-80
CCCCc1c(C)nn(-c2nnc3c4ccccc4n(C)c3n2)c1C	-95.6
Oc1ccccc1CNc1ccc(OC(F)(F)F)cc1	-72.1
COc1ccccc1NC(=O)c1nc(S(=O)(=O)Cc2ccccc2)ncc1Cl	0
COc1cccc(C(=O)NCCn2ccc3ccccc32)c1	-119.3
CC(C)Sc1ccc(C(=O)Nc2ccc(F)cc2F)cn1	-140.1
Cc1ccc2c(CC(=O)N3CCc4ccccc43)coc2c1	-161
O=C(CSCc1ccccc1)Nc1ccc(F)c(F)c1	-136
Fc1ccc(NCc2cn3ccccc3n2)cc1	-174
CC(CC(=O)Nc1ccc2c(c1)OCO2)c1ccccc1 (centres undefined)	-92.1
COc1ccc(CNC(=O)Cn2cccc2C(=O)c2ccccc2)cc1	-69
CC(O)/C=C/c1ccc2ccccc2n1 (centres undefined)	-153.6
Cc1c(C(=O)NCc2ccccn2)oc2ccc(Br)cc12	-131
O=C(Nc1ccc(N2CCOCC2)c(Cl)c1)c1ccc(Br)o1	-253.2
CCSc1nsc(NC(=O)Nc2cccc(OC)c2)n1	-140
Oc1ccccc1-c1csc(-c2ccccc2)n1	-122
O=C(Nc1ccccc1)Nc1c(F)cccc1F	-66
Cc1ccnc(N(C(=O)Nc2ccccc2)C2=NCC(C)(C)S2)c1	-164.8
O=C(O)c1cc(-c2c[nH]c3ccccc23)nc2cc3ccccc3cc12	-65.8
COc1ccccc1C(=O)Nc1ccc2ccccc2c1	-88
Cc1nc2nc(N)nn2c(C)c1C/C=C/c1ccccc1	0
c1ccc2oc(SCc3nc4ccccc4s3)nc2c1	-149
CCOC(=O)c1cc(C(=O)Nc2cccc(C)c2)nn1C	-120.6
O=C(N=C1SCC(=O)N1c1ccccc1Cl)c1ccccc1	-210.5
SMILES	aSyn UTR act
Cc1cc2oc(=O)cc(CN3CCC(C)CC3)c2c(C)c1Cl	-87.9
COc1ccc(C2CC(c3ccc(OC)c(OC)c3)=NN2S(C)(=O)=O)cc1 (centres undefined)	-169.5
COc1ccc2nc(NC(=O)c3cccnc3SC)sc2c1	-129.8
Cc1nc2ccc(NC(=O)Cc3cccs3)cc2s1	-148
O=C(Nc1ccc([N+](=O)[O-])cn1)c1ccc2c(c1)OCO2	-91.0
O=C(Nc1ccc(C(=O)N2CCCC2)cc1)c1ccccc1F	-65
Cc1ccc(C2NC(=O)c3c(sc4c3CCN(C)C4)N2)s1 (centres undefined)	-72
COc1ccc(-c2nc(C#N)c(NCCc3ccccc3)o2)cc1OC	-142
CC(=O)Nc1ccccc1NC(=O)C/C(C)=N/NC(=O)c1ccccn1	-114
COc1ccc(/C(O)=C2/C(=O)C(=O)N(c3ccccn3)C2c2ccc(C(C)C)cc2)cc1 (centres undefined)	-121.8
O=C(c1cnc2nc3ccccc3n2c1)c1cc(F)ccc1O	-78
O=C(Nc1ccc(F)cc1)Nc1cc(OCC(F)(F)F)cc(OCC(F)(F)F)c1	0
Nc1c(C(=O)O)cnc2c(-c3ccc(Cl)cc3)cnn12	-72
